Only some compounds are listed: those with a hit (about 0.29% of all), similar ones and a draw of the others.
Y pestis TopoI: blocks Yersinia pestis topoisomerase I activity; Y. pestis Topo-I cleavage product accumulation, plate reader; AID 504884; 360,000 tested, 0.064% active; activity, % at 10 µM; in the data active = activity above about 50%, passing the limit was not always enough
Mtb hypoxia rep: reduces hypoxia-regulated biosensor signal in M. tuberculosis. M. tuberculosis hypoxia-regulated fluorescent reporter, fluorescence. fluorescence inhibition, % (no concentration beside the values). 300,000 tested, 0.1% active; in the data active = fluorescence inhibition mostly above about 23%, no sharp cut-off; inactive = mostly below about 17%
Vc quorum ag: inducers of Vibrio cholerae quorum light production without autoinducers. V. cholerae BH1578 lux reporter, luminescence, 6 h. activation, % at 18.7 µM. 350,000 tested, 0.16% active; in the data active = activation mostly above about 9.7%, no sharp cut-off
The depositor's hits bear a star; i = inactive; . = not tested or not shown; + = active, no number.

SMILES	Y pestis TopoI	Mtb hypoxia rep	Vc quorum ag
O=C(NN=Cc1cccnc1)c1ccc(O)cc1	.	9	.
Cc1nnc(SCc2c(Cl)cccc2Cl)n(N)c1=O	-16	2	58*
CCN(C(=O)COC(=O)c1nc(Cl)ccc1Cl)c1c(N)n(Cc2ccccc2)c(=O)[nH]c1=O	8	30*	0
CCOC(=O)C1=C(COC(=O)c2ccc(C)c(S(=O)(=O)N3CCOCC3)c2)NC(=O)NC1C (configuration not stated)	19	7	1
Cc1cc(NC(=O)C(C)SCC(=O)N(C)CC(=O)Nc2ccc(F)cc2)no1 (configuration not stated)	101*	9	i
COc1cccc(/C=C(/C(=O)OCC(=O)NC2CCCC(C)C2C)c2ccccc2)c1 (configuration not stated)	60*	15	-2
CCCCn1nnnc1NCc1ccc(C)cc1	-19	24	0
O=C(COc1ccccc1)Nc1ccccc1N1CCCCC1	42	.	8
CC(C)CC1CN=C(Nc2ccccc2)N1CCc1ccc(F)cc1 (configuration not stated)	.	6	.
O=C(CSc1nnc(CNC(=O)c2cccs2)o1)NC1CCCCC1	5	.	15*
Cc1ccc(C(=O)OCC(=O)NC2CCCC(C)C2C)cc1S(=O)(=O)N1CCCCC1 (configuration not stated)	14	24*	-4
COc1ccccc1CNC(=O)C1CSC2(C)CCC(=O)N12 (configuration not stated)	-11	7	i
COc1cc2cc(CN(Cc3nnnn3Cc3ccco3)C3CCCCC3)c(=O)[nH]c2cc1OC	-10	4	33*
COc1ccc(-c2nnc(SCC(=O)Nc3ccccc3)n2C)cc1	2	9	36*
COc1ccccc1NC(=O)CC(=O)Nc1ccccc1OC	0	-6	0
CCOC(=O)c1c(N=CN(C)C)sc(C=NNc2ccccc2)c1-c1ccccc1	.	3	.
O=Nc1c(O)n(Cc2ccc(Cl)c(Cl)c2)c2ccccc12	1	10	.
CC(C)CC(=O)Nc1ccccc1N1CCN(c2ccccc2)CC1	5	9	0
Cc1nnc(NCc2ccccc2)c2ccccc12	4	81*	i
Cn1c(NN=Cc2cccs2)cc(=O)n(C)c1=O	.	3	.
Cc1c(C=NNC(=O)c2cccnc2)cc(C#N)n1C	.	13	.
O=c1c2ccccc2[nH]c(=S)n1CC1CCCO1 (configuration not stated)	5	.	-1
Cc1cnc(C(=O)OCC(=O)Nc2ccc(Cl)cc2)cn1	-4	8	i
O=C(OCc1cc2ccccc2[nH]c1=O)c1ccco1	5	2	-6
COC(=O)c1ccc(N2CCN(C)CC2)c(NC(=O)c2cccs2)c1	-4	2	0
SMILES	Y pestis TopoI	Mtb hypoxia rep	Vc quorum ag
CCCC(OS(N)(=O)=O)C(Cc1ccccc1)C(=O)OCC (configuration not stated)	.	4	.
O=C1C=C(c2ccc(-c3ccccc3)cc2)CC(c2ccc(F)cc2)C1 (configuration not stated)	.	7	.
Cc1ccccc1Cn1c(O)c(N=NC(=S)Nc2ccccc2F)c2ccccc21	-12	-2	-1
O=C(CCNC(=O)c1ccc([N+](=O)[O-])cc1)Nc1ccccc1N1CCCC1	-5	-1	-2
CSc1ccc(CN(C)C(=O)c2cc3ccccc3o2)cc1	54*	14	0
CN(C)CCNC(=O)C1(C)Cc2c(-c3cccc(C(F)(F)F)c3)ccnc2O1 (configuration not stated)	-1	.	-1
COc1ccc(CC(C)=NNC(=O)c2cc(C)oc2C)cc1	.	4	.
COc1ccc(-c2nnn(CC(=O)Nc3ccc4c(c3)OCCO4)n2)cc1OC	4	3	i
Cc1cc(N=Nc2ccccc2C(=O)O)c(C)c(C)c1O	7	45*	-4
CCc1nnc(NC(=O)c2ccc3ccccc3n2)s1	1	2	-1
NC(=O)c1cc(Br)cc2c3c([nH]c12)CCCC3	-7	-1	-1
COC(=O)C1=C(C)N(Cc2ccccc2)C(=O)NC1c1ccco1 (configuration not stated)	.	-1	.
COc1cccc(C(=O)Nc2ccccc2N2CCCC2)c1	-7	14	0
CCCCCCN1C=CC(=C/C=C(\C#N)C(=O)OCC)C=C1	-16	-20	0
O=C(Nc1cccc(O)c1)c1cccc(C(=O)Nc2cccc(O)c2)c1	-24	47*	0
CON=CC(=NNc1ccc(C)cc1)C(=O)c1ccc(OC)cc1	.	13	.
O=C1CN(C(=O)COC(=O)c2c(F)cccc2Cl)c2ccccc2N1	2	30*	-1
Cc1cc(C(=O)NN=Cc2ccc(-c3ccccc3Cl)o2)n[nH]1	.	16	.
Cc1oc(-c2cccs2)nc1CSCC(=O)N1CCC2(CC1)OCCO2	1	+	i
COc1ccccc1CNc1nc2nc(C)c(Cl)c(=O)n2[nH]1	1	0	4
O=C(NCc1cccnc1)C1CCN(S(=O)(=O)c2cccnc2)CC1	-7	.	i
CC1CN(C(C)CO)C(=O)c2cccc(NC(=O)C3CC3)c2OC1CN(C)Cc1ccccc1 (configuration not stated)	.	6	.
C(=C\CSc1nnnn1-c1ccccc1)/CSc1nnnn1-c1ccccc1	60*	10	6
O=C(CC(=O)N/N=C\c1c(Cl)cccc1Cl)NCc1ccccc1	4	.	5.6*
COc1ccc(C(=O)COC(=O)CCCC(=O)NC2CCCCC2)cc1	6	7	.
SMILES	Y pestis TopoI	Mtb hypoxia rep	Vc quorum ag
Cn1c(N/N=C/c2cccs2)cc(=O)n(C)c1=O	1	.	33*
CC(=O)OCCNc1cc(N2CCN(C)CC2)c2noc3c2c1C(=O)c1ccccc1-3	5	54*	0
COc1ccc(C)cc1-n1nnnc1SC(C)C(=O)NC1CCCC1 (configuration not stated)	3	25*	-1
O=C(NN=Cc1ccncc1)c1ccccc1OCc1ccc(Br)cc1	.	-1	.
CCOC(=O)c1cc2c(ccn2C)n1Cc1ccc(Cl)cc1	5	10	4
O=C(NN=Cc1ccccc1)C(=O)NN=Cc1ccccc1	.	-7	.
O=C(NN=Cc1ccccc1[N+](=O)[O-])c1ccc(CN2CCOCC2)cc1	.	1	.
CCN(CC)CCCNc1nc2ccccc2c2nc(-c3ccncc3)nn12	-1	50*	i
CSc1nc2c(cc1C#N)CCC2	-2	17	0
CCOC(=O)C1C2COc3ccc(C)cc3C2N2C(=O)CN(Cc3ccc(Cl)cc3)C(=O)[C@@]12C (some centres not stated)	.	15	.
O=C(CC(c1ccccc1)(c1ccccc1)c1ccccc1)NC(Cc1ccc(O)cc1)C(=O)O (configuration not stated)	.	7	.
CCN=C1Cn2c(nc3scc(-c4ccccc4)c3c2=O)CN1CC	12	4	17*
COc1cc(/C=C2/SC(=S)N(CC(=O)O)C2=O)ccc1OCC(=O)Nc1ccc(C)c(C)c1	43	.	0
COc1ccc(NC(=O)CSc2nncn2C)cc1OC	-1	11	17*
COc1ccc(OCc2cc(C(=O)NCCCc3ccccc3)no2)c(Cl)c1	44	10	.

From PubChem
